# Laboratory results: paper PMC7819943, “Rice protein-binding microarrays: a tool to detect cis-acting elements near promoter regions in rice”
# Whole data set: some 35,000 sequences, median “fluorescence intensity (a.u.)” near 10,000, cut for the highest 2% near 52,000. The entries come from a sample that favours the highest values as a whole.
# Target: T1, OsWOX13 (Oryza sativa, UniProt Q5QMM3 1-267)
# T1 sequence: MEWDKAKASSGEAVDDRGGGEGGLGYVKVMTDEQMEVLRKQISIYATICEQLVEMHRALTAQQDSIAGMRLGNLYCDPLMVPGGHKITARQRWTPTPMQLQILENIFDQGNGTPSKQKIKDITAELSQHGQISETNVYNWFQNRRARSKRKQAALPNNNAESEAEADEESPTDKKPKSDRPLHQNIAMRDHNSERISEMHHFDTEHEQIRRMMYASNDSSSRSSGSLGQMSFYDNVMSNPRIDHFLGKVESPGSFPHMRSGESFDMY
# Test: protein-binding microarray (RPBM); PBS, 2% BSA, 51.3 ng/ul salmon testes DNA, 50 uM zinc acetate, 200 nM TF, 25 C, 1 h; high values mean tight binding
# Details: protein: recombinant; tags: N-terminal polyhistidine and DsRed monomer fusion (pET32a); label: CyDye5-dUTP incorporated in the synthesized complementary strand; 3' TTTTT single-stranded linker to array surface; dsDNA, one strand shown
# In short: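 Binding signal is defined as the fluorescence intensity of each feature in arbitrary units, read on an Axon 4000B scanner. Transcription factors with N-terminal polyhistidine and DsRed fusions came from E. coli BL21-CodonPlus and were purified on Ni–NTA. They were incubated at 200 nM for 1 h at 25 °C on a custom Agilent array that had been made double-stranded with Cy5-dUTP, with 50 µM zinc acetate present, and the array was washed.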
row,Sequence,binding signal
1,GTTAATTAATTAGTTAGTACTAGCAAACATTGGCTAAAGTCGGAGTCACCTAGTGCAG,55900 fluorescence intensity (a.u.)
2,ATTAATTATTTATTTCTTATATTACAGATTTTCAGTATATCGGAGTCACCTAGTGCAG,18600 fluorescence intensity (a.u.)
3,AGCAAAATTAACACCGCAATTTGAGCCGGTTACTTCTTTCCGGAGTCACCTAGTGCAG,4830 fluorescence intensity (a.u.)
4,GTGATTGACTGATTGTGTGATTGTGTGAAGTGTATTGGTTCGGAGTCACCTAGTGCAG,65000 fluorescence intensity (a.u.)
5,AGAAATTGATTCGTCGAGGATATTGATCTATTAGTAAATGCGGAGTCACCTAGTGCAG,36700 fluorescence intensity (a.u.)
6,CCAATCCACAACATAACCATCAATCATTCATTGACGCAAGCGGAGTCACCTAGTGCAG,4680 fluorescence intensity (a.u.)
7,ACTAATTACACAGAATGCATGTAAATTACGAGACGAATCTCGGAGTCACCTAGTGCAG,31200 fluorescence intensity (a.u.)
8,TTCCGATTATTATTTGTATTTATTAATTTAGGATTTCTCTCGGAGTCACCTAGTGCAG,8170 fluorescence intensity (a.u.)
9,TCATTAATGATCTAATCACCAACTAAACTCCCTATCAATTCGGAGTCACCTAGTGCAG,18200 fluorescence intensity (a.u.)
10,ATGATTGTTGGAGCAAGGCCCAGCCCAAGGTAGCGTACATCGGAGTCACCTAGTGCAG,13400 fluorescence intensity (a.u.)
11,GTCATTGATTGATCAAGGGATCAATGCAAAACAACGCATTCGGAGTCACCTAGTGCAG,20300 fluorescence intensity (a.u.)
12,AATGCTAATGACAGATTAATTAGGCTTAATAAATTTGTCTCGGAGTCACCTAGTGCAG,29500 fluorescence intensity (a.u.)
13,ACAATTGAATGATTGATTGCAGCTCAAGCTTCAATCCGCACGGAGTCACCTAGTGCAG,63900 fluorescence intensity (a.u.)
14,TCTAATTTATTAGAGCGCCACATGACGGCTTGAGAGCGTTCGGAGTCACCTAGTGCAG,19200 fluorescence intensity (a.u.)
15,TAAAATTAAATTTACAAGGGTTAATTCGCGAGTAATAACGCGGAGTCACCTAGTGCAG,12300 fluorescence intensity (a.u.)
16,TCGAACAGGCCCTTAATTATCTGAGCTATCCTGCATGCTTCGGAGTCACCTAGTGCAG,8320 fluorescence intensity (a.u.)
17,ACAGTGTAATTACACTATGATTGTACTGTAATTACATTTGCGGAGTCACCTAGTGCAG,44000 fluorescence intensity (a.u.)
18,TTAGTTTAATTAAATGTAACATTGAGTATATTTTGATAATCGGAGTCACCTAGTGCAG,16700 fluorescence intensity (a.u.)
19,TAGCTAGATTGATAATGTACATATATGAATTTGTATGCGACGGAGTCACCTAGTGCAG,55500 fluorescence intensity (a.u.)
20,TTTTAGGATGATTTAATTGTAAATTTAAAATTAAAATGGTCGGAGTCACCTAGTGCAG,35400 fluorescence intensity (a.u.)
21,AATTATACAATCAATCAAATACTGAAATTTAAAATTGGTACGGAGTCACCTAGTGCAG,15800 fluorescence intensity (a.u.)

row,Sequence,binding signal
1,AGAGATTATTGAATATTGTTGCGATGACTTATAATCTTATCGGAGTCACCTAGTGCAG,5070 fluorescence intensity (a.u.)
2,GAAATAGATTAATTATAGCTAAAACATTTTCTCGACCTTGCGGAGTCACCTAGTGCAG,52800 fluorescence intensity (a.u.)
3,ATCTTAATTTACCTTTCACTGCATCTAATATGTCACTTTGCGGAGTCACCTAGTGCAG,20700 fluorescence intensity (a.u.)
4,AATTCAAGCTCATCACTGATTTGATAAGACATTAAGATAGCGGAGTCACCTAGTGCAG,4050 fluorescence intensity (a.u.)
5,TGTGATGTATTTGATTTATGATGTATTTATTTGTGTGTATCGGAGTCACCTAGTGCAG,20700 fluorescence intensity (a.u.)
6,AGGATTAATTAGGCTTAATAAATTCGTCTCGCAGTTTACACGGAGTCACCTAGTGCAG,22000 fluorescence intensity (a.u.)
7,TCAATTAATTGATTTATAATGATTTGGTCTTATCAATCCCCGGAGTCACCTAGTGCAG,53400 fluorescence intensity (a.u.)
8,TATTAATTTGTAATTAATATTGAATAACGCTGCGTGAGTACGGAGTCACCTAGTGCAG,45900 fluorescence intensity (a.u.)
9,TTCTGCTGCACCTAATTAATTAAATTTCCCCGCTATAATTCGGAGTCACCTAGTGCAG,11300 fluorescence intensity (a.u.)
10,TTAATTGATTTGGAAATCCTCTAGTTATCTGGATTAGTTTCGGAGTCACCTAGTGCAG,37300 fluorescence intensity (a.u.)
11,GCTAATACTTAATTAATCACGCGCTAATAGACCGCTCCGTCGGAGTCACCTAGTGCAG,24500 fluorescence intensity (a.u.)
12,TCCAACGGTGCCGCTTAATTAGTGATTAATTATCCTAATTCGGAGTCACCTAGTGCAG,16400 fluorescence intensity (a.u.)
13,ACACTAACAAATCAATTTTCTCTACCCACCACTCCTGAATCGGAGTCACCTAGTGCAG,8890 fluorescence intensity (a.u.)
14,TAAATTGCGCAAAATTTATTCACGTAGATTAAGAGTCCATCGGAGTCACCTAGTGCAG,10700 fluorescence intensity (a.u.)
15,GGGGATTAATGGATTATAATGTGTCTTATAACTAAAAGGACGGAGTCACCTAGTGCAG,15100 fluorescence intensity (a.u.)
16,TCTAATGATAAATCATTTATCACTAATTGTAAGAGTGGTACGGAGTCACCTAGTGCAG,53400 fluorescence intensity (a.u.)
17,TGTTGCTGTTGATTAGCTCTCACCTAATTTGTTGTGTATGCGGAGTCACCTAGTGCAG,18100 fluorescence intensity (a.u.)
18,TTTGATTTGTTAATCCAGCTAGTCGTGGGGAATAGTGAAGCGGAGTCACCTAGTGCAG,42700 fluorescence intensity (a.u.)
19,TGTATTTGATTGAAACTGTTCATACTATAAACATGCTGGGCGGAGTCACCTAGTGCAG,57900 fluorescence intensity (a.u.)
20,AACACCATACCAAAATCCAAATATACTTATATTTTACTTACGGAGTCACCTAGTGCAG,65000 fluorescence intensity (a.u.)
21,GAGCCTAATTACGCCATGATTTGACAATGTGGTGCTACAGCGGAGTCACCTAGTGCAG,39300 fluorescence intensity (a.u.)
